Reference: PubChem BioAssay
This is one part of the list. The source made the active and inactive calls. Unless noted, no rule for the calls is given here.

Experiments:
[1] = Brca1-Bard1 BiLC signal decrease – luminescence, single concentration, counter-screen for Mdm2/MdmX interaction inhibitor project, confirmation (AID 504668); settings: Brca1/Bard1 bimolecular luciferase complementation counterscreen, at 8 µM, stronger effect = higher value
[2] = molecular target: Tumor necrosis factor receptor superfamily member 10B (Homo sapiens) (UniProt O14763); assay: viability loss of caspase-8 NB7 cells with TRAIL – with/without TRAIL, luminescence panel, confirmation (AID 651596; in the data active = activity above about 50%); settings: NB7 neuroblastoma + caspase-8, TRAIL sensitization, NB7 Caspase-8, with TRAIL, mean of runs, at 10 µM, stronger effect = higher value
[3] = as above; settings: NB7 neuroblastoma + caspase-8, without TRAIL, NB7 Caspase-8, without TRAIL, mean of runs, at 10 µM
[4] = HIF-2a driven luciferase blockers, single dose – luminescence, 786-0 RCC cells, confirmation (AID 651580;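 active = mean inhibition across four replicates of at least 40 percent at the single tested concentration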); settings: HIF-2a luciferase reporter luminescence, overnight, at 18.8 µM, stronger effect = higher value
[5] = HIF-1a luciferase reporter signal reduction – MiaPaCa-2 cells, single concentration, counter-screen for HIF-2a inhibitor project, confirmation (AID 651589;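 active = mean inhibition of the reporter signal across four replicates at the single tested dose of 50% or more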); settings: MiaPaCa-2 HIF-1a luciferase reporter, desferoxamine, overnight; at 18.8 µM; stronger effect = higher value

Sequence of Tumor necrosis factor receptor superfamily member 10B (Homo sapiens) (O14763 whole entry, looked up): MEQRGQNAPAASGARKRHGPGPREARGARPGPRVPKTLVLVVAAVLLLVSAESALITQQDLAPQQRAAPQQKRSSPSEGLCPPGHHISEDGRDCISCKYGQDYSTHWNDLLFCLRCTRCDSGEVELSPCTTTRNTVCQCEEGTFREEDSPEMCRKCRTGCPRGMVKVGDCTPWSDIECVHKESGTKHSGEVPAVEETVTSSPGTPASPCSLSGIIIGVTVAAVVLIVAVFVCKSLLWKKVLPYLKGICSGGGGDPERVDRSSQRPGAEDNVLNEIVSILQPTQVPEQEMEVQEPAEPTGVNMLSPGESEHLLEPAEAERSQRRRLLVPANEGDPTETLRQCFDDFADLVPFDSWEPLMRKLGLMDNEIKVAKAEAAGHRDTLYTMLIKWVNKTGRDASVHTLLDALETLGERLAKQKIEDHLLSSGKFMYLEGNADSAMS

Structure (SMILES) | inhibition [1] | activity [2] [%] | activity [3] [%] | inhibition [4] | inhibition [5]
Cn1c(=O)c(C(=O)Nc2ccccn2)c(O)c2ccccc21 | 28.9% (active) | 60.7 | 58.8 |  | 
COC(=O)c1sc(NC(=O)c2cc(-c3ccccc3)nc3ccccc23)c(C#N)c1C | 35.4% (active) | 52.7 | 39.1 |  | 
CCCCn1c(CCl)nc2cc(S(=O)(=O)N3CCOCC3)ccc21 | 30.4% (active) | 92.6 | 76.2 |  | 
Cc1ccc(-c2nn(C(C)(C)C)c3ncnc(N)c23)cc1 | 30.7% (active) |  |  | 70.1% (active) | 93.8% (active)
Cn1ncc2c(O/N=C(\N)c3ccc(C(F)(F)F)cc3)ncnc21 | 24.2% (active) | 98.8 | 98.8 |  | 
CC(NC(=O)Nc1nnc(C(F)(F)F)s1)(C(F)(F)F)C(F)(F)F | 32.9% (active) | 43.9 | 43.1 |  | 
CC(C)(C)c1ccc(C2CC2C(=O)N/N=C\c2ccc[nH]2)cc1 (stereo not given) | 30.5% (active) | 79.5 | 96.8 |  | 
COc1ccccc1C(=O)Nc1nc(-c2ccc(S(=O)(=O)N3CCOCC3)cc2)cs1 | 29.5% (active) | 89.5 | 80.6 |  | 
CCCCCc1ccc(OCCCC[n+]2ccccc2)c(CCCCC)c1 | 24.6% (active) | 24.6 | 56.7 |  | 
COC(=O)C1=C(C)N(Cc2ccccc2)C(=NCC(C)C)N[C@H]1c1cccc(C(F)(F)F)c1 | 26.2% (active) | 25.1 | 6.62 |  | 
O=C(CCl)N(C/C=C/c1ccccc1)c1ccc2c(c1)OCCO2 | 26.4% (active) | 97.8 | 94 |  | 
Cc1ccc2sc(N(CCCN(C)C)C(=O)CCS(=O)(=O)c3ccccc3)nc2c1C | 29.9% (active) | 62 | 93 |  | 
CN(C)c1ccnc2c[cH-]cc12.[Fe].c1ccc(-[c-]2[c-](-c3ccccc3)[c-](-c3ccccc3)[c-](-c3ccccc3)[c-]2-c2ccccc2)cc1 (stereo not given) | 32% (active) | 6.08 | -38.5 |  | 
N#Cc1nc(NCC(F)F)nc(Nc2cc(F)cc(F)c2)n1 | 28% (active) | 63.2 | 71.3 |  | 
NC(=O)c1oc2ccccc2c1NC(=O)c1ccc([N+](=O)[O-])o1 | 31.8% (active) | 69.1 | 96.5 |  | 
